Values joined by “and” are separate entries in the source; they are usually repeats but may differ in a detail not shown here. Equal entries are not always repeated. Results filed as inconclusive are left out. Where a call stands in place of a potency, no number is given. Where a structure was tested more than once in an assay, its records may differ in their call. Active and inactive are the calls of the source. Unless noted, calls follow the shape of the dose curve; as a rule, active = well fitted curve in the direction sought with a large enough effect in the repeat runs; inconclusive = weak or mixed curves; inactive = no such curve, though single readings can be large; an effect the other way counts as inactive or inconclusive.
What was measured:
[1] = qHTS assay to identify small molecule antagonists of the glucocorticoid receptor (GR) signaling pathway - cell viability counter screen (AID 720693); also: nearly all actives have a fitted effect of over 55% in size; also: potency is read from the fitted curve at half-maximal effect
[2] = qHTS assay for identifying genotoxic compounds that show differential cytotoxicity against isogenic chicken DT40 cell lines with known DNA damage response pathways - wild type cell line (AID 743012); also: nearly all actives have a fitted effect of over 60% in size; also: potency is read from the fitted curve at half-maximal effect
Outline: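 Wild-type DT40 cells (300/well) exposed to compounds for 40 hours at 37 C/5% CO2. Viability read by CellTiter-Glo luminescence after 30 min at room temperature.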

[3] = qHTS assay for identifying genotoxic compounds that show differential cytotoxicity against isogenic chicken DT40 cell lines with known DNA damage response pathways - Rev3 mutant cell line (AID 743014); also: nearly all actives have a fitted effect of over 55% in size; also: potency is read from the fitted curve at half-maximal effect
[4] = qHTS assay for identifying genotoxic compounds that show differential cytotoxicity against isogenic chicken DT40 cell lines with known DNA damage response pathways - Rad54/Ku70 mutant cell line (AID 743015); also: nearly all actives have a fitted effect of over 60% in size; also: potency is read from the fitted curve at half-maximal effect
[5] = qHTS assay to identify small molecule antagonists of the androgen receptor (AR) signaling pathway - cell viability counter screen (AID 743033; also: nearly all actives have a fitted effect of over 45% in size; also: potency is read from the fitted curve at half-maximal effect)
[6] = qHTS assay to identify small molecule antagonists of the androgen receptor (AR) signaling pathway using the MDA cell line - cell viability counter screen (AID 743041; also: nearly all actives have a fitted effect of over 45% in size)
Outline: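 MDA-kb2 AR-luc cells (MMTV-luciferase, AR/GR responsive) treated with compounds plus R1881 agonist for 16 h at 37C. CellTiter-Fluor added at 15.5 h; fluorescence read after 30 min in the same wells.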

[7] = target: Androgen receptor (Homo sapiens) (UniProt P10275); experiment: qHTS assay to identify small molecule antagonists of the androgen receptor (AR) signaling pathway (AID 743035; active = well fitted inhibition curve with a large enough effect in the signal ratio in the repeat runs, not every such curve was filed as active; the % refers to the signal ratio)
Sequence of Androgen receptor (Homo sapiens) (P10275 whole entry, looked up): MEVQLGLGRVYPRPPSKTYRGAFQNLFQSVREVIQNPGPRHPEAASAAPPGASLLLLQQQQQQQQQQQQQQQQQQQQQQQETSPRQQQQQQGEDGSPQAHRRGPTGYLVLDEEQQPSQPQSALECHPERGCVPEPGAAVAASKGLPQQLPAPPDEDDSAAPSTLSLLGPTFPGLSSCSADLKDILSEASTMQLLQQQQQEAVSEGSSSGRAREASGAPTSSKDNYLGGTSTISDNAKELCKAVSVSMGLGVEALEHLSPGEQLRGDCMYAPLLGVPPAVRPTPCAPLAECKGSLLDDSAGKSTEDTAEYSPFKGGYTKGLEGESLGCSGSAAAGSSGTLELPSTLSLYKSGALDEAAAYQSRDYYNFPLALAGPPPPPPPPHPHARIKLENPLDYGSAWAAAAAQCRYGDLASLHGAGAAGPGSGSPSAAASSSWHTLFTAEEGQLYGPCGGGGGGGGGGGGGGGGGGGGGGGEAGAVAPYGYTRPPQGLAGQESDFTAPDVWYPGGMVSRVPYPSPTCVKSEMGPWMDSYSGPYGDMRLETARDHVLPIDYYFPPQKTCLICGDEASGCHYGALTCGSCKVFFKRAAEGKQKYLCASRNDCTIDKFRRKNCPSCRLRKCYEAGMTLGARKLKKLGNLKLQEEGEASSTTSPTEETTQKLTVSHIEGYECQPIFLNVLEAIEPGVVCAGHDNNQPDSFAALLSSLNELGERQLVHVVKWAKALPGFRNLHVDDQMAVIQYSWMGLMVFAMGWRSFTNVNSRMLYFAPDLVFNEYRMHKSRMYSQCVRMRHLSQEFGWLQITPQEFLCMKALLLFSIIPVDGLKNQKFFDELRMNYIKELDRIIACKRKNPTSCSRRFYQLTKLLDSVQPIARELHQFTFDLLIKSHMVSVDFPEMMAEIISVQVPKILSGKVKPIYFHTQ
Outline: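 HEK293 cells stably carrying UAS-beta-lactamase reporter, 2,000/well, given compounds plus R1881 agonist and incubated 16 h at 37C. LiveBLAzer B/G FRET substrate then added for 2 h at room temperature before fluorescence reading.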

[8] = target: Androgen receptor (Homo sapiens) (UniProt P10275); experiment: qHTS assay to identify small molecule agonists of the androgen receptor (AR) signaling pathway (AID 743036; active = well fitted activation curve with a large enough effect in the signal ratio in the repeat runs, with a control signal flat, not every such curve was filed as active; the % refers to the signal ratio)
Outline: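 Beta-lactamase under UAS control, stably integrated in HEK293 GripTite cells, reports receptor activation. After 16 h compound treatment, cells received FRET substrate for 2 h at room temperature before fluorescence reading.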

[9] = target: Androgen receptor (Homo sapiens) (UniProt P10275); experiment: qHTS assay to identify small molecule agonists of the androgen receptor (AR) signaling pathway using the MDA cell line (AID 743040; also: nearly all actives have a fitted effect of over 20% in size); conditions: MDA-kb2 AR-luc cells, MMTV luciferase, 16 h, stronger effect = higher value
Outline: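 MDA-kb2 breast carcinoma cells carrying MMTV-luciferase (responsive to AR and GR), plated 5 h then treated 16 h with compounds at 37C, 0% CO2. Read-out was ONE-Glo luminescence after 30 min at room temperature.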

[10] = target: Androgen receptor (Homo sapiens) (UniProt P10275); experiment: qHTS assay to identify small molecule antagonists of the androgen receptor (AR) signaling pathway using the MDA cell line (AID 743042; also: nearly all actives have a fitted effect of over 55% in size; also: potency is read from the fitted curve at half-maximal effect)
Outline: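 MDA-kb2 breast carcinoma cells carrying MMTV-luciferase (AR/GR responsive) were co-treated with compounds and the agonist R1881 for 16 h at 37C. Inhibition read as ONE-Glo luminescence; CellTiter-Fluor fluorescence measured in parallel for cytotoxicity.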

[11] = activity change: at 70.3 µM (top of the series)

With `CCOc1cc(C=O)ccc1O` the Potency [1] was “inactive”, the Potency [2] was “inactive” and the Potency [3] was “inactive”. For the same compound, the Potency [4] was “inactive”, the Potency [5] was “inactive” and the Potency [6] was “inactive”.

For `NNC(=S)NN`, the Potency [1] was “inactive”, the Potency [2] was 61.1 µM (active) and the Potency [3] was 54.5 µM (active). For the same compound, the Potency [4] was 43.3 µM (active), the Potency [5] was “inactive” and the Potency [6] was “inactive”.

In the case of `CCC(C)(C)c1ccc(O)cc1`, the Potency [1] is reported as “inactive”, the Potency [2] is reported as “inactive and 54.5 µM (active)” and the Potency [3] is reported as “inactive and 61.8 µM (active) and 30.6 µM (active)”. The Potency [4] was “inactive and 54.5 µM (active)”, the Potency [5] was “inactive” and the Potency [6] was “inactive”.

With `ClC1C(Cl)C(Cl)C(Cl)C(Cl)C1Cl` (centres undefined) the Potency [1] was “inactive”, the Potency [2] was “inactive and 54.5 µM (active)” and the Potency [3] was “inactive and 48.6 µM (active) and 24.3 µM (active)”. The Potency [4] was “inactive and 48.6 µM (active) and 17.2 µM (active)”, the Potency [5] was “inactive” and the Potency [6] was “inactive”.

With `O=Cc1ccco1` the Potency [1] was “inactive”, the Potency [2] was “inactive” and the Potency [3] was “inactive”. The Potency [4] was “inactive”, the Potency [5] was “inactive” and the Potency [6] was “inactive”.

In the case of `CCC(CC)Nc1c([N+](=O)[O-])cc(C)c(C)c1[N+](=O)[O-]`, the Potency [1] is reported as “inactive”, the Potency [3] is reported as “inactive” and the Potency [4] is reported as “inactive and 54.4 µM (active)”. The Potency [5] was “inactive” and the Potency [6] was “inactive”.

In the case of `Cc1cccc(N)c1N`, the Potency [1] is reported as “inactive”, the Potency [2] is reported as “inactive and 19.3 µM (active)” and the Potency [3] is reported as 19.3 µM (active). The Potency [4] was 21.7 µM (active), the Potency [5] was “inactive” and the Potency [6] was “inactive”.

For `c1cc(OCC2CO2)ccc1Cc1ccc(OCC2CO2)cc1` (centres undefined), the Potency [2] was 13.7 µM (active), the Potency [3] was 2.44 µM (active) and 1.54 µM (active) and the Potency [4] was 61.4 µM (active) and 15.4 µM (active). For the same compound, the Potency [5] was “inactive”, the Potency [7] was “inactive” and the Potency [8] was “inactive”. For the same compound, the Potency [9, 11] was “inactive”, the Potency [6] was “inactive” and the Potency [10] was “inactive”.

With `C=CCc1ccc(OC)cc1` the Potency [1] was “inactive”, the Potency [2] was “inactive” and the Potency [3] was 26.5 µM (active). For the same compound, the Potency [4] was “inactive”, the Potency [5] was “inactive” and the Potency [6] was “inactive”.

In the case of `c1ccc(-c2cccc(-c3ccccc3)c2)cc1`, the Potency [1] is reported as “inactive”, the Potency [5] is reported as “inactive” and the Potency [6] is reported as “inactive”.

With `O=c1oc2ccccc2c(O)c1C(CC(O)c1ccc(-c2ccc(Br)cc2)cc1)c1ccccc1` (centres undefined) the Potency [1] was 23.9 µM (active) and 46.3 µM (active), the Potency [2] was “inactive” and the Potency [3] was “inactive”. The Potency [5] was “inactive” and the Potency [6] was “inactive”.

In the case of `Oc1c(Cl)c(Cl)c(Cl)c(Cl)c1Cl`, the Potency [3] is reported as “inactive”, the Potency [5] is reported as 21.4 µM (active) and the Potency [6] is reported as “inactive”.

In the case of `O=C(CCl)c1ccccc1`, the Potency [1] is reported as “inactive”, the Potency [2] is reported as “inactive and 68.6 µM (active)” and the Potency [3] is reported as 54.5 µM (active). For the same compound, the Potency [4] was 61.1 µM (active), the Potency [5] was “inactive” and the Potency [6] was “inactive”.

For `N#Cc1cc(Br)c(O)c(Br)c1`, the Potency [1] was “inactive”, the activity change [9, 11] was -6.84% (active) and the activity change ([9]; at 70.3 µM (top of the series)) was -3.58% (inactive). The Potency [6] was “inactive” and the Potency [10] was 61.1 µM (active).

For `CC(C)C(=O)OCC(C)(C)C(OC(=O)C(C)C)C(C)C` (centres undefined), the Potency [1] was “inactive”, the Potency [5] was “inactive” and the Potency [6] was “inactive”.

For `CCCCC(CC)COC(=O)Cl` (centres undefined), the Potency [1] was “inactive”, the Potency [2] was “inactive” and the Potency [3] was “inactive”. For the same compound, the Potency [4] was “inactive”, the Potency [5] was “inactive” and the Potency [6] was “inactive”.

In the case of `Cc1ccc2c(c1N)C(=O)c1ccccc1C2=O`, the Potency [1] is reported as “inactive”, the Potency [2] is reported as “inactive” and the Potency [3] is reported as “inactive”. For the same compound, the Potency [4] was 24.1 µM (active) and 30.6 µM (active), the Potency [5] was “inactive” and the Potency [6] was “inactive”.

With `CCCCNC(=O)n1c(NC(=O)OC)nc2ccccc21` the Potency [1] was “inactive”, the Potency [2] was 9.64 µM (active) and 8.63 µM (active) and the Potency [3] was 5.42 µM (active) and 6.86 µM (active). For the same compound, the Potency [4] was 6.82 µM (active) and 8.63 µM (active), the Potency [8] was “inactive” and the Potency [9, 11] was “inactive”. The Potency [6] was “inactive” and the Potency [10] was “inactive”.

With `Oc1cc(Cl)ccc1Oc1ccc(Cl)cc1Cl` the Potency [2] was 7.02 µM (active), the Potency [3] was 11.4 µM (active) and the Potency [4] was 26.6 µM (active) and 10.3 µM (active). For the same compound, the Potency [5] was “inactive” and the Potency [6] was “inactive”.

With `CCCCOCCOP(=O)(OCCOCCCC)OCCOCCCC` the Potency [1] was “inactive”, the Potency [3] was 54.5 µM (active) and the Potency [4] was 48.6 µM (active). For the same compound, the Potency [5] was “inactive” and the Potency [6] was “inactive”.

With `CCCCCc1cc(O)cc(O)c1` the Potency [1] was “inactive”, the Potency [2] was “inactive” and the Potency [3] was “inactive”. The Potency [5] was “inactive” and the Potency [6] was “inactive”.

With `Cc1ccc(OP(=O)(Oc2ccc(C)cc2)Oc2ccc(C)cc2)cc1` the Potency [1] was “inactive”, the Potency [3] was 38.6 µM (active) and the Potency [4] was 43.2 µM (active) and 48.6 µM (active). For the same compound, the Potency [5] was “inactive”.

In the case of `COP(=S)(OC)Oc1ccc([N+](=O)[O-])cc1`, the Potency [1] is reported as “inactive”, the Potency [5] is reported as “inactive” and the Potency [6] is reported as “inactive”.

For `CCCCN(CC)c1c([N+](=O)[O-])cc(C(F)(F)F)cc1[N+](=O)[O-]`, the Potency [1] was “inactive”, the Potency [2] was “inactive” and the Potency [3] was “inactive”. For the same compound, the Potency [4] was “inactive”, the Potency [5] was “inactive” and the Potency [6] was “inactive”.

With `Cc1cc(C)cc(C)c1` the Potency [1] was “inactive”, the Potency [2] was “inactive” and the Potency [3] was “inactive”. For the same compound, the Potency [4] was “inactive”, the Potency [5] was “inactive” and the Potency [6] was “inactive”.

In the case of `C=CC(=O)OCCO`, the Potency [1] is reported as “inactive”, the Potency [3] is reported as “inactive” and the Potency [4] is reported as “inactive and 43.3 µM (active)”. For the same compound, the Potency [5] was “inactive” and the Potency [6] was “inactive”.

In the case of `CC1(C)C(C=C(Cl)Cl)C1C(=O)OC(C#N)c1cccc(Oc2ccccc2)c1` (centres undefined), the Potency [1] is reported as “inactive”, the Potency [3] is reported as “inactive” and the Potency [4] is reported as 61.1 µM (active). For the same compound, the Potency [5] was “inactive” and the Potency [6] was “inactive”.

For `Nc1ccc(Cl)cc1N`, the Potency [4] was 42.3 µM (active), the Potency [6] was “inactive” and the Potency [10] was “inactive”.

In the case of `CCOC(=O)C(C)OC(=O)c1cc(Oc2ccc(C(F)(F)F)cc2Cl)ccc1[N+](=O)[O-]` (centres undefined), the Potency [1] is reported as “inactive”, the Potency [2] is reported as 24.3 µM (active) and the Potency [3] is reported as 27.3 µM (active). For the same compound, the Potency [4] was 21.7 µM (active), the Potency [5] was “inactive” and the Potency [6] was “inactive”.

With `C[C@]12CCC(=O)C(O)=C1CC[C@@H]1[C@@H]2CC[C@]2(C)C(=O)CC[C@@H]12` the Potency [1] was “inactive”, the Potency [2] was 29.8 µM (active) and 26.6 µM (active) and the Potency [4] was 29.8 µM (active) and 26.6 µM (active). For the same compound, the Potency [5] was “inactive” and the Potency [6] was “inactive”.

From PubChem BioAssay (Tox21)
